The text below walks through data of PubChem BioAssay (EPA / NIEHS).

Each structure is given as a SMILES string. Calls of active or inactive are those of the source. The calls were made as follows: active = hit-call score of the fitted dose curve at least 0.9, where 1 is the maximum; inactive = score below 0.9.

Usually AC50 stands for the concentration giving half of the maximal activity seen.

Read-out in the test: Potassium channel subfamily K member 1 (KCNK1), KCNK1 (gene 3775)
Description: LTEA_HepaRG_KCNK1: Life Technologies and Expression Analysis (LTEA) Assay for Potassium channel subfamily K member 1 (KCNK1) using HepaRG (AID 2283511). The note with it: mRNA level, 48 h; actives raise or lower the signal. The protocol: LTEA_HepaRG is a cell based, multiplexed-readout assay that uses HepaRG, a human liver cell line, with measurements taken at 48 hours after chemical dosing on a 96-well plate.LTEA_HepaRG_KCNK1 is one of 102 assay component(s) measured in the LTEA HepaRG cell culture assay. It is a marker of Hyperplasia.Data from the assay component LTEA_HepaRG_KCNK1 was analyzed into 1 endpoint. This assay endpoint, LTEA_HepaRG_KCNK1, was analyzed with bidirectional fitting relative to DMSO as the negative control and baseline of activity. Using a type of inducible reporter, measures of mRNA induction for gain or loss-of-signal activity can be used to understand regulation of transcription factor activity. To generalize the intended target to other relatable targets, this assay endpoint is annotated to the ion channel intended target family, where the subfamily is potassium channel.
A total of 1060 chemcials from the ToxCast library were tested in eight-point concentration-response experiments. Cell culture and cytotoxicity assays were conducted at Thermo Fisher Scientific's Custom Services facility (Madison, WI). A single lot of human HepaRG cells (Thermo Fisher Scientific, Frederick, MD) was used for the cell culture experiments. 96-well format collagen type I coated plates of human HepaRG cells were prepared using established methods. Briefly, cryopreserved HepaRG cells were thawed, plated at a density of approximately 100,000 cells/well in HepaRG Thaw, Plate, and General Purpose media (HPRG770, Thermo Fisher Scientific), and incubated for 48 hours. 0.5% DMSO was selected as vehicle control to balance the requisite need of DMSO in HepaRG cultures to maintain differentiation (for example, baseline metabolism, proportions of hepatocytes vs. cholangiocytes), while enabling further hepatic receptor pathway activation (for example, PXR and CAR) in response to chemical exposure. 48 hours after plating, the culture medium was replaced with HepaRG Serum-Free Incudtion Media. Cells were exposed to each test chemical in duplicate and maintained in CO2 incubators for another 48 hours. Chemical plates were thawed to room temperature and 200x concentrations of treatment groups were prepared. 8-point conentration-reponse curves were made with the highest exposure at 100 uM, followed by half-log dilutions, all in 0.5% DMSO. Each test plate contained variouse controls, induction positive controls (1mM phenobarbital), cytotoxicity positive controls ([…] aflatoxin B1), vehicle controls (0.5% DMSO), and total lysis controls (0.5% DMSO). Cell morphology images were taken using an Essen IncuCyte FLR automated microscope, with six 96-well plates imaged in about 24 minutes. Images were captured and exported and JPEG files. Spent culture media was transfered to black-well plates for the LDH assay, and remaining media was sorted at -80 C for later use. Cells were treated with RLT buffer and frozen until shipped for gene expression analysis. Total RNA was isolated from the cell suspension in 75 uL of Buffer RLT (Qiagen, Germantown, MD 20874) by Quintiles/Expression Analysis (Durham, NC) using a custom isolation procedure. Total RNA from each plate well was transferred to a preamplification plate. Fluidigm's 96.96 Dynamic ArrayTM (Fluidigm, Amsterdam, the Netherlands) technology was used for gene expression analyses by quantitative reverse transcription polymerase chain reaction (qRT-PCR, performed by Quintiles/Expression Analysis, Durham, NC)89. Standard TaqManTM Assays (Applied Biosystems/ThermoFisher Scientific, Foster City, CA) were used to assess the expression of 93 genes selected based on their selectivity and sensitivity to important hepatic receptors known to be modulated by environmental chemicals; importance in human hepatocyte functionality; and hepatotoxicity. […]
For `COc1cc(S(=O)(=O)O)c(C)cc1N=Nc1c(O)ccc2cc(S(=O)(=O)O)ccc12`, the compound was classed as inactive. With `CCCCCCCCCCO`, the compound was classed as inactive. Still for that read-out and setting: next, `NC(=O)Cn1c(=O)cc(CCN2CCN(c3nccc4sccc34)CC2)c2ccc(F)cc21`: “inactive”. As to `CCCc1cc(=O)[nH]c(=S)[nH]1`, the outcome was inactive.

As for `O=C(O)CCCCC(=O)O`, the result was inactive. On to `CN[C@H]1CC[C@@H](c2ccc(Cl)c(Cl)c2)c2ccc(S(N)(=O)=O)cc21`, for which the compound was called inactive. Still for that read-out and setting: under `COc1ccc(C)cc1N` stands “inactive”; under `CCCCCCCC=O`, “inactive”; under `CC(=O)OCCOCCOCCOC(C)=O`, “inactive”.

For the compound `C1CCC(SSC2CCCCC2)CC1`, the outcome was inactive.

`O=[N+]([O-])C(CO)(CO)CO`: the call was inactive. For `COc1ccc(S(=O)(=O)N2C(=O)[C@@](c3ccccc3OC)(N3C[C@H](O)C[C@H]3C(=O)N(C)C)c3cc(Cl)ccc32)c(OC)c1`, the AC50 is 50 µM (active). As to `Cc1cccc([N+](=O)[O-])c1C`, the compound was called inactive. For the compound `O=C(N[C@@H](Cc1ccccc1)[C@@H](O)C(=O)N1C[C@@H](O)[C@@H](O)C1)c1cc2cc(Cl)ccc2[nH]1`, the call was inactive. On the same count and under the same terms, under `Clc1cc(Cl)c(Cl)cc1Cl` stands “inactive”; under `Cc1ccc(C)c(C)c1`, “inactive”. Still for that read-out and setting: under `CCCCCCCCCCCCCO` stands “inactive”; under `NS(=O)(=O)c1cc2c(cc1Cl)NCNS2(=O)=O`, “inactive”. The same measure, in the same setting: next, `COc1cc(-c2nc(NC(=O)c3cc4cc(C)cc(C)c4n3CC(=O)O)sc2CCC2CCCCC2)c(OC)cc1Cl`: “inactive”.

As to `CC(CO)OC(C)CO` (stereo not given) (tested in a mixture with another compound), the outcome was inactive. Still for that read-out and setting: under `NCCO` stands “inactive”; under `Nc1ccccc1N`, “inactive”. Regarding `O=c1[nH]cc(F)c(=O)[nH]1`, the outcome was inactive.

Turning to `CCc1c(C(=O)NN2CCCCC2)nn(-c2ccc(Cl)cc2Cl)c1-c1ccc(Br)cc1`, the AC50 was 58.6 µM (active). For the compound `C=CCc1ccc(O)c(OC)c1`, the call was inactive.

On to `C[C@]12C=CC(=O)C=C1CC[C@@H]1[C@@H]2C(=O)C[C@@]2(C)[C@H]1CC[C@]2(O)C(=O)CO`, for which the call was inactive. Consider `CCCCOC(=O)CCCCCCCCC(=O)OCCCC`, for which the outcome was inactive. The same measure, in the same setting: next, `Cc1ccc(C(C)C)c(O)c1`: “inactive”; `Cc1cc(=O)[nH]c(=S)[nH]1`: “inactive”; `CC(=O)C(C)=CC1C(C)=CCCC1(C)C` (stereo not given): “inactive”. Take `CCOC(=O)CCC(=O)OCC`: the call was inactive. For the compound `CCOc1ccc2c(c1)C(C)=CC(C)(C)N2`, the compound was called inactive. For the compound `Cc1cccc(C)c1O`, the result was inactive. On to `Cc1oc(-c2ccccc2)nc1CCOc1cccc2c1ccn2CCC(=O)O`, for which the outcome was inactive. Same read-out and setting: under `CNC(=O)[C@H]1O[C@@H](n2cnc3c(NCc4cc(Cl)ccc4OCc4cc(C)no4)ncnc32)[C@H](O)[C@@H]1N` stands “inactive”; under `Cc1cc(NC(=O)C(=O)O)cc(C)c1Oc1ccc(O)c2c1CCC2`, “inactive”. As for `OC[C@@H](O)[C@@H](O)[C@H](O)[C@H](O)CO`, the result was inactive. Same read-out and setting: under `CC=Cc1ccc(O)c(OC)c1` stands “inactive”; under `Cc1ccc(N(C)C)cc1`, “inactive”. Still for that read-out and setting: next, `CN1CCN(Cc2cc(-c3ccc4[nH]c(=O)oc4c3)co2)[C@@H](c2ccc(F)cc2)C1`: “inactive”.
